# Laboratory results published in the supplement of paper PMC9135407.
# “And” between values parts separate entries of the source, which are not always exact repeats. Identical values can stand only once. Counter-ions that a name gives are not always drawn. The whole screen tested about 5,800 compounds, of which about 620 (11%) showed activity. The list comes from a sample in which actives are over-represented; it also holds similar structures and randomly drawn compounds. Unmarked numbers belong to inactive results.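 Rule for the calls: active = score above a cut-off or among the top three wells of a plate; in these data no inactive exceeds 0.85.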
# System: primary human hepatic stellate cells (donor 1)
# Test: scaled lipid accumulation score (0 = DMSO-like, 1 = nortriptyline-like); higher = stronger HSC inactivation (lipid re-accumulation), active = hit call of the paper
# Details: 48 h
# [1] = library stock concentration: 10 mM
# [2] = library stock concentration: 1 mM
# [3] = library stock concentration: 100 uM
# [4] = library stock concentration: 5.9 mM
# [5] = library stock concentration: 3.33 mM
# [6] = library stock concentration: 80 uM
# [7] = library stock concentration: 400 uM
# [8] = library stock concentration: 2 mM
smiles,measurement,setting,value
"C[N+]1(C)CCc2cc3c(cc2C1C1OC(=O)c2c1ccc1c2OCO1)OCO3 (single isomer, unassigned; (-)) [(-)-Bicuculline methobromide]",scaled lipid accumulation score,[1],≤ 0
O=C(O)/C=C/CO [trans-4-Hydroxycrotonic acid],scaled lipid accumulation score,[1],0.003
CCCCCCCC/C=C\CCCCCCCC(=O)Nc1ccccc1 [Oleyl Anilide],scaled lipid accumulation score,[2],0.024
CS(=O)(=O)Nc1ccc(Cc2noc(-c3ccc4[nH]cc(CCN)c4c3)n2)cc1,scaled lipid accumulation score,[1],≤ 0
COc1ccc(CCN2CCC(Nc3nc4ccccc4n3Cc3ccc(F)cc3)CC2)cc1 [Astemizole] [listing 1 of 3 here],scaled lipid accumulation score,[1],0.907 (active)
COc1ccc(CCN2CCC(Nc3nc4ccccc4n3Cc3ccc(F)cc3)CC2)cc1 [Astemizole] [listing 2 of 3 here],scaled lipid accumulation score,library stock concentration: 4.4 mM,0.824 and 0.409
same,scaled lipid accumulation score,[1],0.475
COc1ccc(CCN2CCC(Nc3nc4ccccc4n3Cc3ccc(F)cc3)CC2)cc1 [Astemizole] [listing 3 of 3 here],scaled lipid accumulation score,,1 (active)
COc1ccc(C(=O)c2c(C)n(CCN3CCOCC3)c3ccccc23)cc1 [Pravadoline],scaled lipid accumulation score,library stock concentration: 5.3 mM,≤ -0.006
CC(=O)N[C@H]1[C@@H](O[C@@H]2O[C@H](CC(O)[C@H]3O[C@@H](n4ccc(=O)[nH]c4=O)[C@H](O)[C@@H]3O)[C@H](O)[C@H](O)[C@H]2NC(=O)/C=C/CC(C)C)O[C@H](CO)[C@@H](N)[C@@H]1O (stereo partly specified) [Tunicamycin],scaled lipid accumulation score,library stock concentration: 7 mM,0.058
CN1CC[C@@]2(C)c3cc(OC(=O)Nc4ccccc4)ccc3N(C)[C@@H]12 [Phenserine],scaled lipid accumulation score,[1],0.339
NCCc1ccccn1,scaled lipid accumulation score,[1],≤ 0
CCCCCCC(=O)CCCCCC/C=C/C[C@@H](O)[C@H](O)[C@@](N)(CO)C(=O)O [Myriocin],scaled lipid accumulation score,[2],0.023
O[C@H]1[C@H]2[C@H](O)CCCN2C[C@H]1O [swainsonine],scaled lipid accumulation score,library stock concentration: 28.9 mM,0.01
"Clc1ccc(N2CCN(Cc3c[nH]c4ncccc34)CC2)cc1 [L-745,870 trihydrochloride]",scaled lipid accumulation score,[1],0.37
"Cl.Clc1ccc(N2CCN(Cc3c[nH]c4ncccc34)CC2)cc1 [L-745,870 hydrochloride]",scaled lipid accumulation score,[1],0.902 (active)
CC1=CC(=O)C2=C(C)C[C@H](O)[C@@H]3[C@H](OC(=O)[C@H]3C)[C@H]12 [Austricine hydrate],scaled lipid accumulation score,,≤ 0
CCCCC[C@@H](/C=C/C=C\CCCCCCCC(=O)O)OO,scaled lipid accumulation score,[3],≤ -0.021
CO[C@@H]1C=C2CCN(C)[C@@H]2C2c3cc4c(cc3C(=O)OC21)OCO4 (stereo partly specified) [Ungerine nitrate],scaled lipid accumulation score,,≤ 0
CCCCCCC(=O)O[C@H]1CC[C@H]2[C@@H]3CC(=O)C4=CC(=O)CC[C@]4(C)[C@H]3CC[C@]12C [6-keto Testosterone Enanthate],scaled lipid accumulation score,[2],0.048
O=C1Nc2ccc(Cl)cc2C(c2ccccc2Cl)=NC1O (stereo unspecified) [Lorazepam],scaled lipid accumulation score,[1],≤ 0
O=C1CC[C@@]2(O)[C@H]3Cc4ccc(O)c5c4[C@@]2(CCN3CC2CC2)[C@H]1O5 [Naltrexone hydrochloride],scaled lipid accumulation score,[4],0.019
same,scaled lipid accumulation score,[1],≤ -0.045 and ≤ -0.027
Oc1ccc2c3c1O[C@H]1c4[nH]c5ccccc5c4C[C@@]4(O)[C@@H](C2)N(CC2CC2)CC[C@]314 [Naltrindole HCl],scaled lipid accumulation score,library stock concentration: 4.8 mM,0.264
O=C1CC[C@@]2(O)[C@H]3Cc4ccc(O)c5c4[C@@]2(CCN3CC2CC2)[C@H]1O5 [Naltrexone hydrochloride dihydrate],scaled lipid accumulation score,,≤ 0
O=C1CC[C@@]2(O)[C@H]3Cc4ccc(O)c5c4[C@@]2(CCN3CC2CC2)[C@H]1O5 [Naltrexone HCl],scaled lipid accumulation score,[5],≤ 0
same,scaled lipid accumulation score,[4],≤ -0.006
same,scaled lipid accumulation score,[1],0.025
C=C(C)CN1CC[C@@]23c4c5ccc(O)c4O[C@H]2c2[nH]c4ccccc4c2C[C@]3(O)C1C5 [SDM25N hydrochloride],scaled lipid accumulation score,[1],0.625
O=C1/C(=C/c2ccccc2)C[C@@]2(O)[C@H]3Cc4ccc(O)c5c4[C@@]2(CCN3CC2CC2)[C@H]1O5 [BNTX maleate salt hydrate],scaled lipid accumulation score,[1],≤ -0.006
Cl.Oc1ccc2c3c1O[C@H]1c4[nH]c5ccccc5c4C[C@@]4(O)C(C2)N(CC2CC2)CCC314 (stereo partly specified) [Naltrindole hydrochloride],scaled lipid accumulation score,[1],1.1 (active)
Oc1ccc2c3c1O[C@H]1c4[nH]c5c(c4C[C@@]4(O)[C@@H](C2)N(CC2CC2)CC[C@]314)C[C@@]1(O)[C@H]2Cc3ccc(O)c4c3[C@@]1(CCN2CC1CC1)[C@H]5O4 [nor-Binaltorphimine dihydrochloride],scaled lipid accumulation score,[1],≤ -0.055 and ≤ 0
O=C(O)/C=C\C(=O)O.O=C1/C(=C/c2ccccc2)C[C@@]2(O)C3Cc4ccc(O)c5c4[C@@]2(CCN3CC2CC2)[C@H]1O5 [BNTX maleate],scaled lipid accumulation score,[1],0.851 (active)
Cl.Oc1ccc2c3c1O[C@H]1c4[nH]c5ccccc5c4C[C@@]4(O)C(C2)N(CC2CC2)CC[C@]314 [Naltrindole hydrochloride],scaled lipid accumulation score,[1],1.33 (active)
Oc1ccc2c3c1O[C@H]1c4[nH]c5ccccc5c4C[C@@]4(O)[C@@H](C2)N(CC2CC2)CC[C@]314 [Naltrindole],scaled lipid accumulation score,[1],0.713
CCCCCCC(C)(C)c1ccc([C@@H]2C[C@H](O)CC[C@H]2CCCO)c(O)c1,scaled lipid accumulation score,[2],0.004
CN/C(=N\S(=O)(=O)c1ccc(Cl)cc1)N1C[C@H](c2ccccc2)C(c2ccc(Cl)cc2)=N1,scaled lipid accumulation score,[2],≤ 0
COC[C@H]1OC(=O)c2coc3c2[C@@]1(C)C1=C(C3=O)[C@@H]2CCC(=O)[C@@]2(C)C[C@H]1OC(C)=O [Wortmannin],scaled lipid accumulation score,[5],≤ 0
same,scaled lipid accumulation score,[1],≤ 0
CCOC(=O)c1ncn2c1CN(C)C(=O)c1cc(N=[N+]=[N-])ccc1-2,scaled lipid accumulation score,[1],≤ -0.001
CC1=CCCC2C1(C)CCC(C)C2(C)CC/C(C)=C/Cn1c[n+](C)c2c(N)ncnc21 (stereo unspecified) [Agelasine (stereochemistry of diterpene unknown)],scaled lipid accumulation score,[1],0.317
COc1ccc(N(C(=O)Oc2c(C)cccc2C)c2ccnc(Nc3ccc(N4CCN(C)CC4)cc3)n2)c(OC)c1,scaled lipid accumulation score,[6],0.038
same,scaled lipid accumulation score,[7],0.193
same,scaled lipid accumulation score,[8],≤ 0
same,scaled lipid accumulation score,[5],0.656
same,scaled lipid accumulation score,[1],0.815 and 0.679
COc1ccc(-n2nc(C(F)(F)F)cc2-c2ccc(Cl)cc2)cc1,scaled lipid accumulation score,[1],0.006
COc1ccc(/C=C/C(=O)CC(=O)/C=C/c2ccc(OC)c(OC)c2)cc1OC [Dimethoxycurcumin],scaled lipid accumulation score,[2],≤ 0
CCCCC/C=C\C/C=C\C/C=C\C/C=C\CCCC(=O)NC[C@@H](C)O [R-2 Methanandamide],scaled lipid accumulation score,[2],≤ 0
COC[C@@H]([C@H](O)[C@H](O)C(=O)NCC[C@H](C)c1nc(/C=C/C[C@@H]2O[C@]3(C[C@@H](O)[C@@H]2C)O[C@H]([C@H](C[C@H](O)[C@H](C)[C@H](O)[C@H](C)/C=C(C)/C(C)=C/C=C/C(C)=C\C#N)OC)[C@H](OP(=O)(O)O)C3(C)C)co1)N(C)C [Calyculin A],scaled lipid accumulation score,library stock concentration: 500 uM,0.228
C=C1[C@@H](C)[C@H]2[C@H](Cc3ccccc3)NC(=O)[C@]23OC(=O)/C=C/[C@H](O)CCC[C@@H](C)C/C=C/[C@H]3[C@@H]1O [Cytochalasin B],scaled lipid accumulation score,library stock concentration: 10.4 mM,0.806
C=C1[C@@H](C)[C@H]2[C@H](Cc3ccccc3)NC(=O)C23[C@H](OC(C)=O)/C=C/[C@](C)(O)C(=O)[C@@H](C)C/C=C/[C@H]3[C@@H]1O (stereo partly specified) [Cytochalasin D],scaled lipid accumulation score,library stock concentration: 9.9 mM,0.918 (active)
CC[C@@H](C)C(=O)O[C@H]1[C@H](O)[C@H]2[C@@H](CN3C[C@@H](C)CC[C@H]3[C@@]2(C)O)[C@@H]2C[C@]34O[C@]5(O)[C@@H](OC(=O)[C@](C)(O)[C@@H](C)O)CC[C@@]3(C)[C@@H]5[C@@H](OC(C)=O)[C@@H](OC(C)=O)[C@H]4[C@@]21O (stereo in doubt) [Protoveratrine b],scaled lipid accumulation score,[1],≤ 0
COc1ccc2c(c[n+](C)c3c4cc5c(cc4ccc23)OCO5)c1OC [Chelerythrine Chloride],scaled lipid accumulation score,[5],0.656
COc1ccc2c(c[n+](C)c3c4cc5c(cc4ccc23)OCO5)c1OC [Chelerythrine chloride],scaled lipid accumulation score,[6],≤ -0.016
same,scaled lipid accumulation score,[7],≤ -0.016
same,scaled lipid accumulation score,[1],0.308 and 0.167
COc1ccc2c(c[n+](C)c3c4cc5c(cc4ccc23)OCO5)c1OC.Cl [Chelerythrine chloride],scaled lipid accumulation score,[8],1.1 (active)
"COc1ccc2c(c1OC)CN1CCc3cc4c(cc3C1C2)OCO4 (stereo unspecified) [(d,l)-Tetrahydroberberine]",scaled lipid accumulation score,,≤ 0
CCCCC/C=C\C/C=C\C/C=C\C/C=C\CCC(C)C(=O)NCCF (stereo unspecified),scaled lipid accumulation score,[2],0.05
C/C=C1/C[N+]2(C)CCC34C(=C(C=O)[C@H]1C[C@@H]32)Nc1ccccc14 (stereo partly specified) [Fluorocurarine chloride],scaled lipid accumulation score,,≤ 0
CC(C)C1CNC(C(=O)O)C1CC(=O)O (stereo unspecified) [Dihydrokainic acid],scaled lipid accumulation score,[1],0.08
CCCCC/C=C\C[C@@H](/C=C/C=C\C/C=C\CCCC(=O)O)OO,scaled lipid accumulation score,[3],≤ -0.021
"Cc1cc(C)cc(C(=O)OC2C[C@H]3CC[C@@H](C2)N3C)c1 (stereo partly specified) [Tropanyl-3,5-dimethylbenzoate]",scaled lipid accumulation score,[1],0.57
CN1C2CCC1CC(OC(=O)c1cc(Cl)cc(Cl)c1)C2 (stereo unspecified),scaled lipid accumulation score,[1],1.04 (active)
"CN1[C@@H]2CC[C@H]1C[C@@H](OC(=O)c1cc(Cl)cc(Cl)c1)C2 [3-Tropanyl-3,5-dichlorobenzoate]",scaled lipid accumulation score,[1],0.646
